Source: ChEMBL document CHEMBL3988442, “University of Dundee, Small-Polar-MMV Screening Library” (2021)
Among all 48,000 compounds or so, about 13,000 (27%) showed an effect of 50% or more. Some of the results follow.

These compounds were tested on Wolbachia pipientis (assay: Anti-Wolbachia Cell-Based Screen). Settings: 5 µM.
Assay type: functional
Set-up: scale not given: in the data most compounds retested in dose-response had high values

Compound | Percent Effect [%]
COC(=O)c1cccc(C(=O)N2CCN(c3ccc(Cl)cc3)CC2)n1 | 100.8
O=C(c1cccc(CNS(=O)(=O)c2ccccc2F)c1)N1CCCC1 | 1.767
COc1ccc(CN2CCCCC2c2n[nH]cc2-c2cc(C)no2)cc1.Cl (stereo unspecified) | 84.19
CN1CCS(=O)(=O)[C@@H]2CCN(C(=O)CC(C)(C)C)CC[C@@H]21.O=C(O)C(F)(F)F | 96.97
CCc1nc(C2CCCN(C(=O)c3cccc(C(N)=O)c3)C2)no1 (stereo unspecified) | 115.3
O=S(=O)(Cc1ccccc1)NCC1CCCN(Cc2cccs2)C1 (stereo unspecified) | -20.75
CCCS(=O)(=O)N1CCC(n2nc(-c3cc(C)oc3C)ccc2=O)CC1 | 123.5
CCNC(=O)COc1ccccc1N1CCCC(C)C1 (stereo unspecified) | -0.1998
CCc1nc(C)sc1CNC1CCN(Cc2ccccc2)C1 (stereo unspecified) | -80.76
O=C1CCOC[C@]2(CN(Cc3ccccc3)C[C@H]2c2ccccc2F)N1 | 94.73
Cc1nc(CN2CCCC2c2ccsc2)nc2ccccc12 (stereo unspecified) | 1.892
N#Cc1ccnc(NCc2cc3n(n2)CCCN(C(=O)C2CCC2)C3)c1 | 115.4
CC(C)NC(=O)[C@H]1C[C@@H]2[C@@H](C1)OCCN2CC1CC1.O=C(O)C(F)(F)F | -2.648
CCc1nnc(N2C[C@@H](CN(C)CCO)[C@@H](CO)C2)s1 | -3.241
CNC(=O)[C@@H](c1ccccc1F)N1CCC[C@H]1C(=O)NC1CCOCC1.Cl | 3.155
COCCNC(=O)CN1CC=C(n2c(C)nc(=O)c3ccccc32)CC1 | 80.87
O=C(CN1CCS(=O)(=O)CC1)NCc1cccc(Br)c1 | -5.799
Cc1cc2[nH]c(CN3CCOC(C(F)(F)F)C3)cc(=O)n2n1 (stereo unspecified) | -6.733
CCOC(=O)CC1CCCCN1C(=O)CCc1cc(Cl)no1 (stereo unspecified) | -3.772
Cc1nccn1CCC1CCCCN1Cc1ccc(N(C)C)nc1 (stereo unspecified) | 13.8
O=C(NCc1nnc2n1CCCCC2)N1CCc2ccccc2C1 | 97.78
O=C1CC[C@H]2[C@H](CCN2C(=O)C2CCCO2)N1CCN1CCCC1 (stereo partly specified) | 13.58
Cc1ccc(C(=O)N2CCCC2c2nnc3n2CCCCC3)o1 (stereo unspecified) | -4.034
CC(C)C(=O)N1CC2(CCN(CC(C)(C)C)CC2)C1.O=C(O)C(F)(F)F | -18.04

Compound | Percent Effect [%]
Cc1cc(C)n(Cc2cccc(C(=O)NCCN3CCOCC3)c2)n1 | -2.99
Cc1ccccc1C1(CNC(=O)c2cccc(S(C)(=O)=O)c2)CC1 | 2.045
Cc1noc([C@@]23CCO[C@@H]2CCN(C(=O)c2cc(C)on2)C3)n1 | 4.569
COCCN1CCCC(O)(CN2CCN(c3cc(C)ccn3)CC2)C1=O (stereo unspecified) | -13.95
CC(=O)N(Cc1ncc(C)o1)C1CCN(Cc2ccccc2F)C1 (stereo unspecified) | 139.2
OC(CN1CCN(Cc2nnc(C3CC3)o2)CC1)c1ccccc1 (stereo unspecified) | -2.421
O=C(NCCN1CCCCCC1)c1cccc(Cl)c1Cl | -3.616
CC(C)(C)CN1CC(O)CN(C(=O)c2cccc(C(F)(F)F)c2)CC1=O (stereo unspecified) | 85.94
Cc1ccccc1-c1ncc(CNCc2csc(C(C)C)n2)s1 | -1.637
Cl.O=C(NC1CCCC1)C1(Cc2cc(C3CCOC3)no2)CCNCC1 (stereo unspecified) | 131.3
CN(C)C(=O)c1csc(-c2ccoc2)n1 | -7.541
COCCN(C)CCN1CC2(CCN(C3CCCNC3)CC2)OC1=O (stereo unspecified) | -6.573
COc1ccc(CN2CCC(c3cc(O)nc(C)n3)C2)c(F)c1 (stereo unspecified) | 113.4
Cn1cc(C(=O)N2CCCC(Cc3nccs3)C2)cn1 (stereo unspecified) | -5.021
O=C(O)C(F)(F)F.O=S(=O)(C1CC1)N1CC[C@@H]2[C@@H]1CCN2Cc1cccs1 | 10.91
O=C(c1cscn1)N1CCC2(CCN(S(=O)(=O)c3ccccc3)C2)C1 (stereo unspecified) | -2.264
CC(C)(C)c1noc(CN2CCN(C(=O)c3cccs3)CC2)n1 | -8.519
Cc1nc(O)c2c(n1)CCN(Cc1cc(C)sc1C)CC2 | 92.9
OC1(CN2CCCC2)COCCN(c2nnc(-c3ccccc3)s2)C1 (stereo unspecified) | -13.1
CC(NC(=O)CSCC(=O)Nc1ccccc1)c1ccccc1 (stereo unspecified) | 5.031
O=C(c1ccccc1)N1CC[C@H]2C[C@H](c3nnc(C4CC4)o3)O[C@@H]2C1 | 87.37
Cc1noc(C)c1CN(Cc1ccccc1)C(C)CN1CCOCC1 (stereo unspecified) | -1.266
CC(C)CN1C[C@@H]2C(=O)NC3(CCN(C(=O)c4cccnc4)CC3)[C@@H]2C1 | 1.9
CNC(=O)CN1CCC(OCc2ccc(Cl)c(Cl)c2)CC1 | 83.56

Compound | Percent Effect [%]
CC(=O)N1CCN([C@@H]2CC[C@@H](N(C)C(=O)C3CCCCC3)[C@H]2O)CC1 | 97.43
CC(C)C(NC(=O)Cn1nc2c(cc1=O)CCCC2)C(=O)O (stereo unspecified) | 113
Cc1nc(CN2CCCC2c2[nH]ncc2C(=O)N(C)C)cs1 (stereo unspecified) | 135.6
Cc1nc(CC(=O)N2CCCC2c2nc(-c3ccccc3)no2)cs1 (stereo unspecified) | -0.9344
CN(Cc1ccccc1)C1(C(=O)O)Cc2ccccc2C1 | 1.396
Cc1nnc(NC(=O)NCc2ccc(F)cc2)s1 | 93.84
O[C@H]1[C@H](NCCc2ccccn2)c2ccccc2C12CCNCC2 | 4.411
O=C(NC1CC1)[C@@H]1CCO[C@@H]2CCN(CC3CCC3)C[C@H]21.O=C(O)C(F)(F)F | -19.72
NC(=O)C1CCN(CCCc2ccc(C(F)(F)F)cc2)CC1 | 5.084
COc1c(C(=O)N2CCC(CSc3ccccc3)C2)c(C)nn1C (stereo unspecified) | 13.6
Cc1c[nH]c(CN(C)C(C(=O)O)c2c(F)cccc2Cl)n1 (stereo unspecified) | 11.8
CC(C)c1nc(CN2CCCCC2)cs1 | -7.213
Cc1cc(C(=O)NCCn2nc3ccccn3c2=O)[nH]n1 | -11.84
CCn1cc(CNC(=O)CCc2nnc(-c3ccc(C)s3)o2)cn1 | 1.856
CC(CC#N)NC(=O)c1cc(Br)c2c(c1)OCCO2 (stereo unspecified) | 3.147
NC(=O)CCC1CCCN(c2ccc3ccc(F)cc3n2)C1 (stereo unspecified) | 91.08
COc1c(C(=O)NC(C)CC(=O)c2cccs2)c(C)nn1C (stereo unspecified) | 88.78
CN(C)c1cc(CC(NC(=O)C2CC2)c2ccccc2)nc(C2CC2)n1 (stereo unspecified) | 92.65
Cc1nc(CN(C)C2CCN(Cc3ccno3)C2)no1 (stereo unspecified) | 0.1776
Cn1cncc1-c1nnc([C@H]2CCN(CC3CCCCC3)C2)o1 | -8.237
CCc1nccn1C1CCCN(C(=O)c2ccc(N(C)C)nn2)C1 (stereo unspecified) | 8.431
CNS(=O)(=O)c1cc(C(=O)N2CCCCCC2CC(C)C)co1 (stereo unspecified) | 3.036
Nc1nc2c(c(N3CCN(C(=O)c4cccs4)CC3)n1)CCCC2 | 3.246
COCCN1CC[C@@H](O)[C@@H]1Cc1ccccc1.O=C(O)C(F)(F)F | 8.923

Compound | Percent Effect [%]
Cc1noc(CN2CCN(CCS(C)(=O)=O)CC2)n1 | -3.839
CC1CN(C)CCN1C(=O)c1ccn(-c2cccc(F)c2)n1 (stereo unspecified) | 102.3
Cc1cc(C)n(CC2CN(CCC(=O)NC3CCCCC3)CCO2)n1 (stereo unspecified) | 118.1
CC(C)N(C)[C@@H]1CCN(Cc2nccs2)[C@H]1Cc1ccncc1.O=C(O)C(F)(F)F.O=C(O)C(F)(F)F.O=C(O)C(F)(F)F | -17.48
CCc1ccc(CN2CCC3(CC2)NC(=O)CC3c2ccncc2)o1.O=C(O)C(F)(F)F.O=C(O)C(F)(F)F (stereo unspecified) | -16.11
CC(C)NC[C@@]1(COc2ccccc2)C[C@@H](O)[C@@H](O)C1.Cl | 3.998
Cc1cc(C(=O)NCCN2CCCCC2C)nn1C(C)(C)C (stereo unspecified) | 107.2
Cc1cc(CN(C)C(=O)NCC2CCS(=O)(=O)C2)no1 (stereo unspecified) | -10.09
CN1CCN(S(=O)(=O)c2cncc(F)c2)c2ccccc2C1 | -3.116
COc1ccccc1CC(C)N(C)S(C)(=O)=O (stereo unspecified) | 9.665
CC(c1nc(C(C)(C)C)no1)N1CCC(N2CCCC2)CC1 (stereo unspecified) | -1.947
CN(Cc1cnccn1)C(=O)Nc1cc(F)cc(N2CCCC2)c1 | 16.17
CS(=O)(=O)c1ccccc1NC(=O)N[C@@H]1c2ccccc2C[C@@H]1O | 6.839
O=C(NC1CCCCC1)C1CCCN(C(=O)Nc2ccccn2)C1 (stereo unspecified) | 6.063
O=c1[nH]nc(SCC2CCCCO2)n1C1CC1 (stereo unspecified) | 3.518
Cc1nc(CCCNC(=O)c2c(F)cc(F)cc2F)n[nH]1 | 108.5
CNC(=O)COC(=O)c1ccoc1CN1c2ccccc2CC1C (stereo unspecified) | -15.23
Cc1noc(NCc2cc(F)ccc2F)n1 | 5.671
CN(c1ccc(CNC(=O)c2ccc(O)nc2)cc1)C1CCCCC1 | 6.661
CCOc1cc(C(=O)N2CCCC(n3nc(C)nc3C)C2)ccn1 (stereo unspecified) | 108.5
COc1cccc2ccc(CN3CCN(c4ncccc4C)CC3)nc12 | 2.179
CN(C)c1cc2c(nn1)CCN(C(=O)c1ccc(-n3cccn3)nc1)C2 | 103.2
N#Cc1c(C2CCOC2)cc(-c2ccc(N3CCCCC3)cc2)nc1N (stereo unspecified) | 2.752
CCN(Cc1ccncc1)C(=O)C1COc2c(cccc2OC)C1 (stereo unspecified) | -5.298
